Results on eleven compounds are retold here after PubChem BioAssay.

Molecules are shown by their SMILES.

Chain of Pro-neuregulin-1, membrane-bound isoform (Homo sapiens) (Q02297 whole entry, looked up, canonical isoform): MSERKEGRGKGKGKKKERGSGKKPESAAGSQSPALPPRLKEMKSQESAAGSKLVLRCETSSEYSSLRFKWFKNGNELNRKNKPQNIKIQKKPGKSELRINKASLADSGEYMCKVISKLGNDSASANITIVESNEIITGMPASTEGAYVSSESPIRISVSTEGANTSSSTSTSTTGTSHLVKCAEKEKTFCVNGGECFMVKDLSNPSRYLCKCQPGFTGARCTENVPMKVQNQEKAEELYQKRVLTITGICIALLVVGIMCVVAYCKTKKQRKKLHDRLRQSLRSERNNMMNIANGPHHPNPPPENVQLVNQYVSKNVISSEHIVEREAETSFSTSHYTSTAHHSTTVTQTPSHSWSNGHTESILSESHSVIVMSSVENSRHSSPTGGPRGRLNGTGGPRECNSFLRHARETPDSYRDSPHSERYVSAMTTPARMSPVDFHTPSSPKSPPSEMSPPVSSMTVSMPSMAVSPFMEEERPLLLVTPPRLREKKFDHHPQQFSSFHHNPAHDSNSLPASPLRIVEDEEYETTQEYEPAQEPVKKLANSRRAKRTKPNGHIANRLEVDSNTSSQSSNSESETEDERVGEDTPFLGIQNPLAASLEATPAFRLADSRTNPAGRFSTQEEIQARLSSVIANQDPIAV

This test has as its target Pro-neuregulin-1, membrane-bound isoform (Homo sapiens) (UniProt Q02297). Briefly: NRG1 binders on small-molecule microarrays, primary screen, psychiatric disease protein project, biochemical, small-molecule microarray, fluorescence 635/667 (AID 1075).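 Further: score combines 667 nm spot fluorescence with signal to noise.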 The following applies: NRG1 binding, 635 nm fluorescence, higher = more signal.
Take `CC1CC/C=C\[C@H]2OC34C=CCN(c5ccc(Cl)cc5)C(=O)[C@H]3N(CCO)C(=O)[C@]4(C)C2C(=O)O1` (stereo partly specified): the composite z-score turned out to be 0.93. Compound `O=C1O[C@H](c2ccccc2)[C@H](c2ccccc2)N2[C@H]1[C@@H](C(=O)O)[C@]1(C(=O)Nc3ccc(C#CCCO)cc31)[C@H]2c1ccc(O)cc1` gave a composite z-score of 0.957.

Consider `COc1cc2c(cc1O)C=[N+](Cc1cccc(OC(F)(F)F)c1)CC2`, for which the composite z-score stood at 0.529.

`COC(=O)c1c(CC[C@@H](CO)NC(=O)N[C@H](Cn2cc(Cc3ccccc3)nn2)C(C)C)oc(C(C)=O)c1C(=O)OC` gave a composite z-score of 0.0567.

Compound `O=C1O[C@H](c2ccccc2)[C@H](c2ccccc2)N2[C@H]1[C@@H](C(=O)N1CCN(c3ncccn3)CC1)[C@]1(C(=O)Nc3ccc(C#CC4=CCCCC4)cc31)[C@H]2c1ccc(O)cc1` came in with a composite z-score of 1.11.

For `CN(C)CCCNC(=O)[C@@]1(c2ccc([N+](=O)[O-])cc2)CC(=O)N(C2CCCCC2)[C@@H]1c1ccc(CO)cc1`, the composite z-score came to 1.52.

The compound `COc1ccc(C#Cc2ccc3c(c2)[C@]2(C(=O)N3)[C@H](c3ccccc3OCCO)N3[C@H](c4ccccc4)[C@H](c4ccccc4)OC(=O)[C@H]3[C@@H]2C(=O)O)cc1` had a composite z-score of 1.74. `COc1ccc([C@H]2OC[C@@H]3CC4(CC=CC4)C(=O)N32)cc1` returned a composite z-score of -0.105. Compound `COc1ccc(C(O)C2C=CC3C(=O)NC(=O)C3N2Nc2ccccn2)c2ccccc12` (stereo unspecified) yielded a composite z-score of 1. For the compound `Cc1ccc(S[C@]2(C(=O)NC(C)C)CC(=O)N(Cc3ccccc3Cl)[C@@H]2c2ccc(CO)cc2I)cc1`, the composite z-score stood at 1.85.

In turn, `C=CCOC(=O)[C@@H]1[C@H]2C(=O)O[C@H](c3ccccc3)[C@H](c3ccccc3)N2[C@H](c2ccc(OCCOC(=O)[C@@H]3C[C@@H]4C(=O)N5CCC[C@H]5C(=O)N4[C@@H]3c3ccc(O)cc3)cc2)[C@@]12C(=O)Nc1ccc(I)cc12` gave a composite z-score of 0.596.
